The source made the active and inactive calls.
What was measured:
[1] = small molecules captured by biotinylated probe aFSTL3 – biochemical, small-molecule microarray, fluorescence 635/667, stem cell growth factor project, primary screen (AID 1064); details: higher = more signal;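 also: measures binding of the biotinylated anti-FSTL3 antibody to printed compounds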
[2] = binders from COS7 lysate, DM2A8 probe, primary screen, torsin A project, cell lysate, small-molecule microarray, fluorescence 635/667 (AID 1065); details: higher = more signal, COS7 lysate expressing mutant human TOR1A
[3] = small molecules captured by biotinylated probe aFGF2 – biochemical, small-molecule microarray, fluorescence 635/667, stem cell growth factor project, primary screen (AID 1067); details: higher = more signal;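 also: measures binding of biotinylated aFGF2 protein to printed compounds on slides; z-score merges feature fluorescence and signal-to-noise across triplicate slides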
[4] = small molecules captured by biotinylated probe aFGF10 – biochemical, small-molecule microarray, fluorescence 635/667, stem cell growth factor project, primary screen (AID 1071); details: higher = more signal;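 also: score merges 667 nm spot intensity and signal to noise from triplicate slides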
[5] = target: Neurogenic locus notch homolog protein 2 (Homo sapiens) (UniProt Q04721); assay: small molecules binding Notch2 protein – biochemical, small-molecule microarray, 635 nm fluorescence, stem cell growth factors, primary screen (AID 1073); details: higher = more signal
[6] = target: Pro-neuregulin-1, membrane-bound isoform (Homo sapiens) (UniProt Q02297); assay: small molecules binding neuregulin-1 protein – biochemical, small-molecule microarray, fluorescence 635/667, psychiatric disease protein project, primary screen (AID 1075); details: NRG1 binding, 635 nm fluorescence, higher = more signal;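 also: score combines 667 nm spot fluorescence with signal to noise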
[7] = test system: Neuregulin-1 EGF-like domain; assay: small molecules binding NRG1 EGF domain – biochemical, small-molecule microarray, 635 nm fluorescence, primary screen (AID 1081); details: higher = more signal;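 also: binding of the protein to compounds printed on small-molecule microarray slides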
[8] = FRG1 expression reporter modulators in myotubes – cell-based, C2C12 myotubes, firefly/Renilla luciferase, luminescence, FRG1 inhibition for FSHD, primary screen (AID 1084); details: FRG1 promoter luciferase, higher = more signal, called active from +8 up or from −8 down
[9] = small molecules captured by biotinylated probe aFST – biochemical, small-molecule microarray, fluorescence 635/667, stem cell growth factor project, primary screen (AID 1086); details: higher = more signal;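 also: score merges 667 nm fluorescence with signal-to-noise of each printed compound spot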
[10] = binders of probe aHhip on microarray, primary screen, stem cell growth factor project, biochemical, small-molecule microarray, fluorescence 635/667 (AID 1087); details: higher = more signal;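 also: score merges spot fluorescence at 667nm with spot signal to noise ratio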
[11] = test system: PRMT1 (protein arginine N-methyltransferase 1); assay: small molecules binding arginine methyltransferase PRMT1 – biochemical, small-molecule microarray, 635 nm fluorescence, primary screen (AID 1088); details: higher = more signal;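 also: binding of Prmt1 protein to compounds spotted on small-molecule microarray slides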
[12] = growth effects on S. cerevisiae YJM789 – YJM789 clinical isolate, OD600, 24 h, basal, primary screen (AID 1089); details: higher = more signal, called active from +8 up or from −8 down;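 also: growth of clinical yeast isolate S. cerevisiae YJM 789 seeded 1000 cells per well; test concentration not given here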
[13] = S. pombe growth modifiers, basal conditions – strain 972, OD600, 24 h, no modulator, primary screen (AID 1090);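 also: basal condition with compound alone and no growth modifier present; test concentration not given here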; details: S. pombe 972 growth, higher = more signal, called active from +8 up or from −8 down
[14] = budding yeast growth modifiers under rapamycin – strain BY4716, OD600, 96 h, primary screen (AID 1091); also: test concentration not given here; details: S. cerevisiae BY4716 + rapamycin, higher = more signal, called active from +8 up or from −8 down
[15] = target: Torsin-1A-interacting protein 2 (Homo sapiens) (UniProt Q8NFQ8); assay: small molecules binding lysate-expressed LULL1 – cell lysate, human LULL1 lysate, 635/667 nm fluorescence, primary screen (AID 1092); details: small-molecule microarray, hLULL1 lysate binding, 635 nm fluorescence; higher = more signal;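 also: probe is lysate of COS7 cells overexpressing human LULL1; score merges per-feature 667 nm fluorescence with signal-to-noise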
[16] = optical density change of DRC41 E. coli – strain DRC41, OD650, 24 h, E. coli filamentation project, primary screen (AID 1093);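 also: MC1000 strain lacking acrAB efflux and sulA so SOS filamentation is blocked; test concentration not given here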; details: E. coli DRC41 growth, higher = more signal, called active from +8 up or from −8 down
[17] = probe aLefty2 binding to arrayed compounds – biochemical, biotinylated probe, 635/667 nm fluorescence, primary screen (AID 1094); details: small-molecule microarray, higher = more signal;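 also: score merges spot fluorescence near 667 nm with spot signal-to-noise ratio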
[18] = test system: Noggin (protein binding on small-molecule microarray); assay: small molecules binding Noggin protein – biochemical, 635/667 nm fluorescence, primary screen (AID 1095); details: 635 nm fluorescence, higher = more signal;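 also: score merges 667 nm feature fluorescence with signal to noise over triplicate slides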
[19] = target: Neurogenic locus notch homolog protein 3 (Homo sapiens) (UniProt Q9UM47); assay: small molecules binding NOTCH3 protein – biochemical, 635/667 nm fluorescence, primary screen (AID 1096); details: small-molecule microarray, 635 nm fluorescence, higher = more signal
[20] = probe aEGFR binding to arrayed compounds – biochemical, biotinylated probe, 635/667 nm fluorescence, primary screen (AID 1097); details: small-molecule microarray, higher = more signal;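 also: probe is a biotinylated anti-EGFR antibody binding compounds printed on slides; score combines fluorescence near 667 nm and signal to noise of each spot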

Pro-neuregulin-1, membrane-bound isoform (Homo sapiens), sequence (Q02297 whole entry, looked up, the tested form may be a part, canonical isoform): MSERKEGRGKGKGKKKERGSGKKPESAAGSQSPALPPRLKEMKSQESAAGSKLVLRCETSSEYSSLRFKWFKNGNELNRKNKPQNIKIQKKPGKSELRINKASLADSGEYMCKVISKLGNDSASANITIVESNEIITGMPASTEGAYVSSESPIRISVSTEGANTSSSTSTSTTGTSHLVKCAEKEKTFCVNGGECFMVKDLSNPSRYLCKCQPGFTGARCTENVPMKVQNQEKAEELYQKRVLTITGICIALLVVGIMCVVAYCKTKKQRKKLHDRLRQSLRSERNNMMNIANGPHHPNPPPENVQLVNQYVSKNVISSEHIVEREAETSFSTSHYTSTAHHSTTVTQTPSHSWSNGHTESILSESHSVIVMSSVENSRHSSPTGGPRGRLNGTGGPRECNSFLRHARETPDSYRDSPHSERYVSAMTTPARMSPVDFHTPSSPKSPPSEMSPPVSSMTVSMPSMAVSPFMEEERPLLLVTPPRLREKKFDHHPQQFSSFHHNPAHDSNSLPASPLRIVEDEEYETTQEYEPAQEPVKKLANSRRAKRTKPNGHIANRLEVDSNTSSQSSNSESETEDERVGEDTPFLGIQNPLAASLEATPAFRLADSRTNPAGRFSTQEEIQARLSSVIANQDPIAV
Torsin-1A-interacting protein 2 (Homo sapiens), sequence (Q8NFQ8 whole entry, looked up): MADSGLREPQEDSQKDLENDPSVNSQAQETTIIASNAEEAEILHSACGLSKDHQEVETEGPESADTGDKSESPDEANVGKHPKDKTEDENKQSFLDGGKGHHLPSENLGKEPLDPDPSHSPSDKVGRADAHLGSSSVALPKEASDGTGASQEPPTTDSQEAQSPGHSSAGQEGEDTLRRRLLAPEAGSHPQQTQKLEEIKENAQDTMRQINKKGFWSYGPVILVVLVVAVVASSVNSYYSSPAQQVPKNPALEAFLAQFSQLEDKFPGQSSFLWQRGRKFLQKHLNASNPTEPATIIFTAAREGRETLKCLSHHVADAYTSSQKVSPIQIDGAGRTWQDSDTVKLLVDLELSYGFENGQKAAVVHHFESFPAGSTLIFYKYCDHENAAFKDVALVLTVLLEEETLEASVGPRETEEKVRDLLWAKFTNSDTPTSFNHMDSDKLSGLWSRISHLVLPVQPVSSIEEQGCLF
Neurogenic locus notch homolog protein 2 (Homo sapiens), sequence (Q04721 whole entry, looked up, canonical isoform): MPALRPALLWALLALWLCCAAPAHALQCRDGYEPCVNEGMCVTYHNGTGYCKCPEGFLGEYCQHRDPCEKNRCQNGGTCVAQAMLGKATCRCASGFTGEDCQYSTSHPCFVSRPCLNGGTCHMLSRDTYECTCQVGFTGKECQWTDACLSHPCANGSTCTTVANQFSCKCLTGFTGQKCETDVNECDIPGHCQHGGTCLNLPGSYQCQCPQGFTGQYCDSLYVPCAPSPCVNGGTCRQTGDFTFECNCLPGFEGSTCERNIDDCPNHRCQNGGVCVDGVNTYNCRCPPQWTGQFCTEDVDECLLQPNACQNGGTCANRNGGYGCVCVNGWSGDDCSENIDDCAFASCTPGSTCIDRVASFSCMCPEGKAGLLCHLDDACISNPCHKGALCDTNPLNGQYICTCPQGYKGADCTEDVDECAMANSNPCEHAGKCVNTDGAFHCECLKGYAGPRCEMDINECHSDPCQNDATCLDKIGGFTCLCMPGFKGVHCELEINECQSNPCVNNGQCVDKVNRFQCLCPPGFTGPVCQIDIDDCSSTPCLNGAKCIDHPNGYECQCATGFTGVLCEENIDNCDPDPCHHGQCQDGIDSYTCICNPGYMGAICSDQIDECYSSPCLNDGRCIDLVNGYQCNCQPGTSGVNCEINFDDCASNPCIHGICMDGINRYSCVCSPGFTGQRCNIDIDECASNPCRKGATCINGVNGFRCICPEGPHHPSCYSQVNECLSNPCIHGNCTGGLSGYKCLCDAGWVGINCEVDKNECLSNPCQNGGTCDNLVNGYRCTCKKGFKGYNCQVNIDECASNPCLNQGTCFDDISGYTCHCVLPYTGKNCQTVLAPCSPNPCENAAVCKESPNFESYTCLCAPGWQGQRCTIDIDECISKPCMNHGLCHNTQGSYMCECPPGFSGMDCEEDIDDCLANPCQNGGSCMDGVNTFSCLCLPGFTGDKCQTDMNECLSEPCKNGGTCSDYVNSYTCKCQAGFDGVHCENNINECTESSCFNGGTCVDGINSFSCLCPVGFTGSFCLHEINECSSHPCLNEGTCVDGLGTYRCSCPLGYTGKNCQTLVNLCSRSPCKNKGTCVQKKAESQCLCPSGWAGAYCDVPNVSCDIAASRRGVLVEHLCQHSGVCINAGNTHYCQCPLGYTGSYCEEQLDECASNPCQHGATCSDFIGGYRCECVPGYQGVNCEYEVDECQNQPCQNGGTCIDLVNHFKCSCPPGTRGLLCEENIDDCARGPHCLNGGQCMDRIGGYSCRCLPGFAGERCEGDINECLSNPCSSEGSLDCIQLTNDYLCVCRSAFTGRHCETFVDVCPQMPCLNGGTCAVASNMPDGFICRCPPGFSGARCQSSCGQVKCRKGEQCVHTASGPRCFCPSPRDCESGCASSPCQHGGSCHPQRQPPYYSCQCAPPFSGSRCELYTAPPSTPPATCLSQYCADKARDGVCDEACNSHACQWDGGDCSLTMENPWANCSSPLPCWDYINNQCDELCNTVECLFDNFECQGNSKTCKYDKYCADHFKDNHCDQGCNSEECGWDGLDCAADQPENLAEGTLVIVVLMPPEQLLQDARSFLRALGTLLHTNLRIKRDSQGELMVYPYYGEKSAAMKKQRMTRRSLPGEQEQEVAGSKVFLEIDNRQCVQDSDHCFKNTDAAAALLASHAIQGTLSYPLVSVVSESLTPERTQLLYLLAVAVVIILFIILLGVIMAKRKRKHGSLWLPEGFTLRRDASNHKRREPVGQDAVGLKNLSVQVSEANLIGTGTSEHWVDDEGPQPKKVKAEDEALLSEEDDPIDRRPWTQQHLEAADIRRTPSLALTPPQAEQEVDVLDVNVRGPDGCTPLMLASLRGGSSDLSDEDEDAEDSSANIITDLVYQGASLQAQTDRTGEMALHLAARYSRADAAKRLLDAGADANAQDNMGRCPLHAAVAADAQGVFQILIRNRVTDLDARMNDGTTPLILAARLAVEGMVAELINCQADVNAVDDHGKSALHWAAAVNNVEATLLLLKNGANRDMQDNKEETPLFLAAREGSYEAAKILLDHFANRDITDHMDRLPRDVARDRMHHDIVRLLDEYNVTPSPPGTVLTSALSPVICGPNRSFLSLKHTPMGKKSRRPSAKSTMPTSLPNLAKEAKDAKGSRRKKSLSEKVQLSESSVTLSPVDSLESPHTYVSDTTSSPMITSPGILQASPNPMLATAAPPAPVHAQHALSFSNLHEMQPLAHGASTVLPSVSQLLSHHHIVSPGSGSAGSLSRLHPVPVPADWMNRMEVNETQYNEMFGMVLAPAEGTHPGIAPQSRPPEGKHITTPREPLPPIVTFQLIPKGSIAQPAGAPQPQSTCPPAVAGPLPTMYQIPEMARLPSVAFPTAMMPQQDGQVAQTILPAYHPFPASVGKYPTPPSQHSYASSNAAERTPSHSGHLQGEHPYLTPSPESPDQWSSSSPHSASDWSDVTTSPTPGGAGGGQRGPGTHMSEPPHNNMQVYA

OCC1CC(c2ccccc2)=NO1 (stereo not given)
composite z-score [1]: -0.315
composite z-score [2]: 0.239
composite z-score [3]: -0.0242
composite z-score [4]: 0.202
composite z-score [5]: -0.244
composite z-score [6]: -0.584
composite z-score [7]: -0.164
z-score [8]: 0.557 (inactive)
composite z-score [9]: 0.127
composite z-score [10]: 0.235
composite z-score [11]: -1.11
z-score [12]: -0.248 (inactive)
z-score [13]: -0.0256 (inactive)
z-score [14]: 0.368 (inactive)
composite z-score [15]: -1.3
z-score [16]: 0.677 (inactive)
composite z-score [17]: -0.119
composite z-score [18]: 0.397
composite z-score [19]: -0.473
composite z-score [20]: -0.068

CCOC(=O)C[C@H]1[C@H](OC(=O)c2cc3ccccc3oc2=O)[C@@H](NC(=O)c2ccc(-c3ccccc3)cc2)c2cc(OCCCO)ccc2N1C(=O)c1ccccc1
composite z-score [1]: -0.561
composite z-score [2]: 1.07
composite z-score [3]: 0.0407
composite z-score [4]: 0.731
composite z-score [5]: 1.36
composite z-score [6]: 0.687
composite z-score [7]: 1.31
z-score [8]: 0.335 (inactive)
composite z-score [9]: 0.497
composite z-score [10]: 0.102
composite z-score [11]: 1.02
z-score [12]: 0.11 (inactive)
z-score [13]: -1.64 (inactive)
z-score [14]: 0.117 (inactive)
composite z-score [15]: 1.21
z-score [16]: 1.56 (inactive)
composite z-score [17]: -0.0367
composite z-score [18]: 1.68
composite z-score [19]: 1.09
composite z-score [20]: 0.0526

C=CC[C@@]1(C(=O)N2CCOCC2)N=C(c2ccc(OCCCO)cc2)O[C@@H]1c1ccccc1CN=[N+]=[N-]
composite z-score [1]: -0.0448
composite z-score [2]: 0.326
composite z-score [3]: 0.141
composite z-score [4]: 1.01
composite z-score [5]: 1.62
composite z-score [6]: 1.53
composite z-score [7]: 1.15
z-score [8]: -1.21 (inactive)
composite z-score [9]: 1.17
composite z-score [10]: 0.0722
composite z-score [11]: 1.56
z-score [12]: 0.0366 (inactive)
z-score [13]: 0.472 (inactive)
z-score [14]: -0.74 (inactive)
composite z-score [15]: 3.28
z-score [16]: 0.0893 (inactive)
composite z-score [17]: 0.691
composite z-score [18]: 0.355
composite z-score [19]: 1.09
composite z-score [20]: 0.776

C=CC[C@]1(C(=O)O)COC(c2ccc(OCCCO)cc2)=N1
composite z-score [1]: -0.151
composite z-score [2]: 0.273
composite z-score [3]: -0.0538
composite z-score [4]: -0.114
composite z-score [5]: 0.675
composite z-score [6]: 1.79
composite z-score [7]: 1.07
z-score [8]: 0.519 (inactive)
composite z-score [9]: 0.403
composite z-score [10]: -0.249
composite z-score [11]: 0.262
z-score [12]: -0.396 (inactive)
z-score [13]: -0.636 (inactive)
z-score [14]: -0.581 (inactive)
composite z-score [15]: 3.36
z-score [16]: -0.204 (inactive)
composite z-score [17]: -0.0784
composite z-score [18]: 0.253
composite z-score [19]: 0.0614
composite z-score [20]: -0.0828

C=CC1c2cc(O)c(OC)cc2CCN1Cc1cc2c(cc1Br)OCO2 (stereo not given)
composite z-score [1]: 1.54
composite z-score [2]: 1.07
composite z-score [3]: -0.101
composite z-score [4]: -0.15
composite z-score [5]: -0.322
composite z-score [6]: 1.19
composite z-score [7]: 1.22
z-score [8]: -0.454 (inactive)
composite z-score [9]: 0.221
composite z-score [10]: -0.132
composite z-score [11]: 1.25
z-score [12]: -17.7 (active)
z-score [13]: -19.8 (active)
z-score [14]: -1.33 (inactive)
composite z-score [15]: 2.51
z-score [16]: -2 (inactive)
composite z-score [17]: 0.386
composite z-score [18]: 0.289
composite z-score [19]: 0.435
composite z-score [20]: -0.132
